CHX counter – Cycloheximide Counterscreen for Small Molecule Inhibitors of Shiga Toxin | AID 2314, 2010 | max response, % | cell reporter, cycloheximide protein synthesis inhibition counterscreen | 300,000 tested, 12% active; in the data active = max response mostly above about 13%, no sharp cut-off; inactive = mostly below about 14%; also: read at 38.3 µM for the half of the compounds with a filed dose; 0% is about no effect
HCV inhibitor – qHTS Assay for Inhibitors of Hepatitis C Virus (HCV); Potency, µM (top dose mostly 41.8 µM), for the others: at the top dose activity change, negative = inhibition, actives largely listed as inhibitors; AID 651820, 2012; Huh7.5.1 HCVcc-Cre infection, luciferase reporter, 44 h; 340,000 tested, 3.4% active; also: potency is read from the fitted curve at half-maximal effect; % is scaled to controls: 0 for no effect and ±100 for the full control effect
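1,000 cells/well; 4 h culture; + compound; + HCVcc-Cre (~0.5 moi); 44 h; luciferase substrate, RT 15 min; read 15 sec.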
Shiga toxin inh – A qHTS for Small Molecule Inhibitors of Shiga Toxin; Vero cells, Shiga toxin protein synthesis inhibition reporter; inhibition, % at 38.7 µM; 290,000 tested, 9.2% active; AID 2315, 2010; in the data active = inhibition mostly above about 28%, no sharp cut-off; inactive = mostly below about 43%; also: 0% is about no effect
Pf growth 96h – Primary qHTS for delayed death inhibitors of the malarial parasite plastid, 96 hour incubation; 320,000 tested, 6.9% active; AID 504834, 2011; Potency, µM (doses to about 28.7 µM), for the others: top-dose activity change, negative = inhibition, usual class: inhibitors; P. falciparum luciferase reporter growth, 96 h; also: potency is read from the fitted curve at half-maximal effect; % is scaled to controls: 0 for no effect and ±100 for the full control effect
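P. falciparum expressing integrated firefly luciferase grown in erythrocytes (2% hematocrit, 0.05% parasitemia final) with compounds for 96 hours at 37 C, 5% CO2. Growth inhibition read as loss of luminescence after adding luciferase detection reagent.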
AMA1-RON2 inh – qHTS for Inhibitors of AMA1-RON; Towards Development of Antimalarial Drug Lead: Primary Screen; Plasmodium falciparum AMA1 (3D7) - RON2 peptide interaction; AlphaScreen AMA1-biotinylated RON2 peptide binding; Potency, µM (series often up to 58.2 µM), for inactives: at the top dose activity change, negative = inhibition, most hits filed as inhibitors; 360,000 tested, 0.2% active;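 also: potency is read from the fitted curve at half-maximal effect; 0% = vehicle wells and -100% = peptide control; nearly all actives have a fitted effect of over 45% in size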
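AMA1 (3D7) with his tag at 25 nM final met compounds first, then biotinylated RON2 peptide at 25 nM; detection used donor plus acceptor beads, 10 µg/mL apiece, read by AlphaScreen after 30 min at room temperature.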
Pf growth 48h – Primary qHTS for delayed death inhibitors of the malarial parasite plastid, 48 hour incubation; P. falciparum luciferase growth in erythrocytes, 48 h; 310,000 tested, 5.9% active; Potency, µM (doses to about 28.7 µM), for the others: at the highest dose activity change, negative = inhibition, hits mostly inhibitors; also: potency is read from the fitted curve at half-maximal effect; % is scaled to controls: 0 for no effect and ±100 for the full control effect
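Cell-based growth assay: transgenic P. falciparum expressing firefly luciferase, cultured in red cells within RPMI 1640 containing 0.5% w/v Albumax, 24 mM bicarbonate and gentamycin. A drop in luciferase activity indicates inhibition.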
Active calls of the source: *; i = inactive; ? = inconclusive; nt = no result given; ! = not confirmed by another sample; [ ] = another dose, or the depositor's remark. An excerpt weighted towards active compounds, which were near 21% of everything screened. Unless noted, calls follow the shape of the dose curve; as a rule, active = well fitted curve in the direction sought with a large enough effect; inconclusive = small, poorly fitted or top-dose-only effect, or another doubt; inactive = no such curve, though single readings can be large; an effect the other way counts as inactive or inconclusive.

SMILES	CHX counter	HCV inhibitor	Shiga toxin inh	Pf growth 96h	AMA1-RON2 inh	Pf growth 48h
CCCCOC(=O)Nc1ccc(N2CCCCC2)cc1	43*	23%	94	127%	?	nt
CCCC[C@@H]1Cc2[nH][nH]c(=O)c2[C@H](c2ccc(C(C)C)cc2)O1	nt	nt	nt	nt	106%	nt
CC(=O)N1C(=O)/C(=C2\SC(=S)N(NS(=O)(=O)c3ccc(C)cc3)C2=O)c2ccccc21	-1	19%	-21	82%	2%	6%
C=CCCCCCCCCC(=O)Nc1ncccn1	-1	2%	-7	21%	8%	6%
COc1ccc(/C=N/Nc2ncnc(Cl)c2N)cc1OC	14*	26%	13	24%	44%	6%
C(/C=C/c1ccccc1)=N/N1CCN(c2ccccc2)CC1	16*	15%	41	88%	-7%	102%
CC(CC(=O)N(CCC1=CCCCC1)c1c(N)n(Cc2ccccc2)c(=O)[nH]c1=O)c1ccccc1 (configuration not stated)	nt	17%[8.37 µM]	nt	-3%	-1%	-23%
OC[C@@H](O)C1OC2NC(=S)OC2C1O (some centres not stated)	-2	0%	3	40%	20%	16%
CSc1ncnc2c1ncn2CCCNCc1ccccn1	nt	nt	nt	nt	117%	nt
COc1ccccc1N(C)S(=O)(=O)c1ccc(Cl)c(C(=O)Nc2cccc(C)n2)c1	nt	?	nt	2.3µM*	-10%	2.1µM*
CC(=O)C1=CCC(c2ccccc2)N(S(=O)(=O)c2ccc(Cl)cc2)C1 (configuration not stated)	nt	nt	nt	nt	15%	nt
COc1ccc(C(=O)N2CCN(CC(=O)N3CCOCC3)CC2)cc1	-1	-56%	9	4.7µM*!	22%	18%
COC(=O)c1cc(-c2ccc(Br)cc2)on1	-3	27%	-2	159%	6%	nt
CCN(CC)S(=O)(=O)c1cc(C(=O)Nc2nncs2)c(Cl)cc1Cl	-3	10µM*	-11	nt	5%	?
O=c1cnnc(N/N=C/c2cccs2)[nH]1	1	30%	-6	?	65%	9%
Cc1oc(-c2ccc3c(c2)OCCO3)cc1C(=O)NC(Cc1ccccc1)C(=O)O (configuration not stated)	2	5%	41	22%	-14%	-18%
O=C(NCc1ccc(Cl)cc1)c1cc(-c2ccco2)on1	10	20%	-15	0%	4%	7%
CCCc1cc(=O)[nH]c(SCC(=O)c2cc(C)n(CC3CCCO3)c2C)n1 (configuration not stated)	nt	?	nt	nt	-4%	nt
C/C(=N\NC(=O)Cc1ccc(Cl)cc1)c1ccccc1O	2	?	-8	-89%	70%	?
CCOC(=O)c1c(C)[nH]c(C(=O)C(C)Sc2ccc(Cl)cc2)c1C (configuration not stated)	19*	?	107	83%	-17%	-10%
O=C(NNc1cc(Cl)ccc1Cl)c1cccs1	-3	10%	-2	?	-21%	?
Cc1ccc(S(=O)(=O)N2[C@@H](c3cccc(Cl)c3)C(C(=O)OC(C)(C)C)=CC[C@H]2c2ccc(C(C)C)cc2)cc1	nt	nt	nt	nt	2%	nt
CCCCn1c(=O)[nH]c(=O)c2c1nc(-c1cc(Br)ccc1OC)n2C	-2	-16%	11	?	17%	?
CC(C)N(C(=O)[C@H]1CC(CC(=O)NCC23CC4CC(CC(C4)C2)C3)C(=O)N2CCc3c([nH]c4ccccc34)[C@]12C)C(C)C (some centres not stated)	nt	3.2µM*	nt	nt	-1%	nt
COC(=O)C1=C(c2ccccc2OCc2ccccc2)C[C@@H]2CC[C@H]1N2C(=O)NCc1ccc(C(C)(C)C)cc1	nt	?	nt	?	-9%	6.6µM*
SMILES	CHX counter	HCV inhibitor	Shiga toxin inh	Pf growth 96h	AMA1-RON2 inh	Pf growth 48h
CCc1nnc(NC(=O)CSc2nnc(-c3ccccc3NC(=O)c3ccccc3)o2)s1	-2	11µM*	-9	?	16%	6%
CC1CCN(C(=O)C2CCCN2S(=O)(=O)c2ccc(Cl)cc2)CC1 (configuration not stated)	7	7%	9	?	-7%	-5%
CC1C/C(=N/Nc2nc3ccccc3[nH]2)CC(C)(C)C1 (configuration not stated)	33*	?	69*	2.1µM*	81%	3.7µM*
O=C(NC12CC3CC(CC(C3)C1)C2)C1CCCN1C(=O)Nc1ccccc1 (configuration not stated)	-3	11%	-6	25%	15%	14%
N#CC(c1ccc(O)cc1)N1CCN(C(C#N)c2ccc(O)cc2)CC1 (configuration not stated)	nt	8%	nt	nt	-19%	nt
Fc1ccc(CO/N=C/C2=C(Cl)c3ccccc3CC2)cc1	12*	-13%	80*	11%	64%	40%
CCN(CC)S(=O)(=O)c1cccc(C(=O)N[C@H](C(=O)Nc2nc3ccc(F)cc3s2)C(C)C)c1	40*	?	104*	2.6µM*	-7%	13µM*
Cc1c(C(=O)OC2CCCC2)[nH]c2c1C(=O)CC(c1ccco1)C2 (configuration not stated)	1	?	-1	?	-22%	7.4µM*
COc1cc2cc(C)c(SCC(=O)N3CCN(C(=O)c4ccco4)CC3)nc2cc1OC	-4	?	-4	?	-7%	?
Cn1c(-c2ccc3c(c2)OCO3)cnc1NCc1cccc(Cl)c1	13	-18%	21	?	?	?
CCc1ccc(NS(=O)(=O)c2ccc3[nH]cc(C(=O)NCC4CCCO4)c(=O)c3c2)cc1 (configuration not stated)	27*	6%	128	?	-14%	?
CCN(C)C1CN(Cc2cn(CCCC(=O)OC)nn2)S(=O)(=O)C1 (configuration not stated)	nt	nt	nt	nt	5%	nt
COc1ccc(C)cc1NC(=O)C1CCN(C(=O)c2ccc(C(C)(C)C)cc2)CC1	-3	1%	22	13%	-13%	?
Cc1ccc(OCCN2C(=O)c3ccccc3C2=O)c(C)c1	6	0%	-4	5%	11%	6%
C/C(=N\NC(=O)c1cc(O)ccc1O)c1cccc(NC(=O)c2cccc(Cl)c2)c1	41*	-14%	71*	?	-20%	9%
O=C(Nc1ccccc1OC(F)F)c1ccc(-n2cncn2)c([N+](=O)[O-])c1	nt	-23%	nt	-3%	-3%	?
O=C(COc1ccc(F)c(Cl)c1)c1ccc[nH]1	36*	-6%	40	?	-14%	20%
Cc1cc2c(c(=O)n1Cc1ccc3c(c1)OCO3)C(c1cccnc1)C(C#N)=C(N)O2 (configuration not stated)	1	-14%	-7	-12%[5.75 µM]	-11%	12µM*
CN(CC(=O)Nc1cccc(F)c1)C(=O)CCCNC(=O)c1ccc(Cl)cc1	nt	2%	nt	125%	0%	132%
